# Reference: the supplement of paper PMC9135407
# Several values for one entry are separate records, joined by “and”; a condition that tells them apart may be missing. Identical values can stand only once. Counter-ions that a name gives are not always drawn. About 620 (11%) of roughly 5,800 compounds showed activity. For the sample, actives were picked, then their nearest neighbours and some compounds at random. A number with no mark means an inactive call.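 Rule for the calls: active = score above a cut-off or among the top three wells of a plate; in these data no inactive exceeds 0.85.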
# System: primary human hepatic stellate cells (donor 1)
# Assay: scaled lipid accumulation score (0 = DMSO-like, 1 = nortriptyline-like); higher = stronger HSC inactivation (lipid re-accumulation), active = hit call of the paper
# Conditions: 48 h
# [1] = library stock concentration: 10 mM
# [2] = library stock concentration: 80 uM
# [3] = library stock concentration: 400 uM
# [4] = library stock concentration: 1 mM
# [5] = library stock concentration: 2 mM
# [6] = library stock concentration: 3.33 mM
structure (smiles),measurement,setting,value
O=C(O)[C@H]1NCCC[C@H]1C(=O)O,scaled lipid accumulation score,[1],≤ 0
C[S+]([O-])c1ccc(-c2nc(-c3ccc(F)cc3)c(-c3ccncc3)[nH]2)cc1 (centres undefined),scaled lipid accumulation score,[2],0.004
same,scaled lipid accumulation score,[3],≤ -0.009 and ≤ -0.005
same,scaled lipid accumulation score,[4],≤ 0
same,scaled lipid accumulation score,[5],0.017 and ≤ -0.005
same,scaled lipid accumulation score,[6],≤ 0
same,scaled lipid accumulation score,library stock concentration: 13.2 mM,≤ -0.012
CCCCCC=CC=CC(O)CCCCCCCC(=O)OCC(COC(=O)CCCCCCCC=CC=CC(O)CCCCC)OC(=O)CCCCCCCC=CC=CC(O)CCCCC (centres undefined) [Hydroxy Linoleins],scaled lipid accumulation score,[4],0.061
O=C(Nc1ccc(-c2ccnc(Nc3ccc(N4CCOCC4)cc3)n2)cc1)C1CCCN1 (centres undefined),scaled lipid accumulation score,[2],≤ 0
same,scaled lipid accumulation score,[3],0.007
same,scaled lipid accumulation score,[5],0.036
same,scaled lipid accumulation score,[6],0.063
same,scaled lipid accumulation score,[1],0.662
N#CCNC(=O)c1ccc(-c2ccnc(Nc3ccc(N4CCOCC4)cc3)n2)cc1 [Momelotinib (CYT387) (10 mM)],scaled lipid accumulation score,[1],0.945 (active)
O=C(Nc1ccc(-c2ccnc(Nc3ccc(N4CCOCC4)cc3)n2)cc1)[C@@H]1CCCN1,scaled lipid accumulation score,[1],1.06 (active)
c1ccc2c(Oc3nc(Nc4ccc(N5CCOCC5)cc4)c4ncn(C5CCCCC5)c4n3)cccc2c1 [Purmorphamine],scaled lipid accumulation score,[4],≤ 0
same,scaled lipid accumulation score,[6],≤ 0
same,scaled lipid accumulation score,[1],0.032
N#CCNC(=O)c1ccc(-c2ccnc(Nc3ccc(N4CCOCC4)cc3)n2)cc1 [Momelotinib (CYT387) (0.4 mM)],scaled lipid accumulation score,[3],≤ -0.005
N#CCNC(=O)c1ccc(-c2ccnc(Nc3ccc(N4CCOCC4)cc3)n2)cc1 [listing 1 of 2 here],scaled lipid accumulation score,[2],≤ -0.009
same,scaled lipid accumulation score,[3],0.038
same,scaled lipid accumulation score,[5],≤ -0.009
same,scaled lipid accumulation score,[1],0.768
N#CCNC(=O)c1ccc(-c2ccnc(Nc3ccc(N4CCOCC4)cc3)n2)cc1 [Momelotinib (CYT387) (2 mM)],scaled lipid accumulation score,[5],0.858 (active)
N#CCNC(=O)c1ccc(-c2ccnc(Nc3ccc(N4CCOCC4)cc3)n2)cc1 [listing 2 of 2 here],scaled lipid accumulation score,[6],1.05 (active)
same,scaled lipid accumulation score,[1],0.922 (active)
CC1=C(/C=C/C(=C/C=C/C(C)=C/C(=O)O)c2ccc(C)cc2)C(C)(C)CCC1,scaled lipid accumulation score,[1],≤ -0.001
CCCCCC=CCC=CCC=CCCCCCCC(=O)OC [Dihomo-.gamma.-Linolenic Acid methyl ester],scaled lipid accumulation score,[4],0.037
CC(C)CC(N)=O,scaled lipid accumulation score,[1],0.291
CC(C)CC(N)=O [Isovaleramide],scaled lipid accumulation score,[6],≤ 0
same,scaled lipid accumulation score,[1],≤ -0.001
Cc1ncc2ccccc2c1C#N [4-Cyano-3-methylisoquinoline],scaled lipid accumulation score,[6],≤ 0
"CC(=O)NC1[C@@H](O)OC(CO)[C@@H](O)[C@H]1O[C@H](C)C(=O)O (stereo in doubt) [Muramic acid, N-acetyl]",scaled lipid accumulation score,,≤ 0
CCC(=O)Oc1ccc2c(c1)CC[C@@H]1[C@@H]2CC[C@]2(C)[C@@H](OC(=O)CC)CC[C@@H]12,scaled lipid accumulation score,[1],≤ 0
Brc1c(Br)c(Br)c2n[nH]nc2c1Br [Casein Kinase II Inhibitor I],scaled lipid accumulation score,[6],≤ 0
CCCOc1ccc(C(=O)OCCN(CC)CC)cc1N [Proxymetacaine],scaled lipid accumulation score,[1],0.166
CCN(CC)CCOC(=O)c1cc(Cl)c(N)cc1OC [SDZ 205-557 hydrochloride],scaled lipid accumulation score,[1],0.003
CCCOc1ccc(C(=O)OCCN(CC)CC)cc1N [Proparacaine hydrochloride],scaled lipid accumulation score,,≤ 0
same,scaled lipid accumulation score,library stock concentration: 6 mM,≤ 0
CCN(CC)CCCCCCCCOC(=O)c1cc(OC)c(OC)c(OC)c1,scaled lipid accumulation score,library stock concentration: 12.6 mM,1.02 (active)
CCCCOc1cc(C(=O)OCCN(CC)CC)ccc1N [Oxybuprocaine HCl],scaled lipid accumulation score,[6],≤ 0
same,scaled lipid accumulation score,[1],0.338
CCCOc1ccc(C(=O)OCCN(CC)CC)cc1N [Proparacaine HCl],scaled lipid accumulation score,[6],≤ 0
same,scaled lipid accumulation score,[1],≤ 0
CCCCOc1cc(C(=O)OCCN(CC)CC)ccc1N [Benoxinate hydrochloride],scaled lipid accumulation score,,0.276
CCN(CC)CCCCCCCCOC(=O)c1cc(OC)c(OC)c(OC)c1.Cl [TMB-8 hydrochloride],scaled lipid accumulation score,[1],1.03 (active)
"CCN(CC)CCOC(=O)c1cc(Cl)c(N)cc1OC [SDZ-205,557 hydrochloride]",scaled lipid accumulation score,[1],0.051
CCN(CCCCOC(=O)c1ccc(OC)c(OC)c1)C(C)Cc1ccc(OC)cc1 (centres undefined) [Mebeverine hydrochloride],scaled lipid accumulation score,,0.362
same,scaled lipid accumulation score,[1],≤ 0
COc1ccc2cc(C(C#N)OC(=O)CC3OC3c3ccccc3)ccc2c1 (centres undefined),scaled lipid accumulation score,[4],0.017
C[N+](C)(C)[C@@H](Cc1c[nH]c(=S)[nH]1)C(=O)[O-] [Ergothioneine],scaled lipid accumulation score,library stock concentration: 8.7 mM,≤ -0.006
CN(C)CCCCC(=O)Nc1ccc(NC(=S)NC(=O)c2ccc(C(C)(C)C)cc2)cc1 [Tenovin-6] [listing 1 of 2 here],scaled lipid accumulation score,[4],0.143
same,scaled lipid accumulation score,[1],0.405
CN(C)CCCCC(=O)Nc1ccc(NC(=S)NC(=O)c2ccc(C(C)(C)C)cc2)cc1 [Tenovin-6] [listing 2 of 2 here],scaled lipid accumulation score,[6],1.18 (active)
CC(=O)Nc1ccc(NC(=S)NC(=O)c2ccc(C(C)(C)C)cc2)cc1 [Tenovin-1],scaled lipid accumulation score,[4],≤ 0
"O=C(O)C=Cc1cc(Br)c(Br)c(Br)c1Br [Casein Kinase II Inhibitor III, TBCA]",scaled lipid accumulation score,[6],≤ 0
Cc1cccc(-c2[nH]c(CNc3ccccc3F)nc2-c2ccc3ncnn3c2)n1,scaled lipid accumulation score,[2],≤ -0.001
same,scaled lipid accumulation score,[3],≤ -0.001
same,scaled lipid accumulation score,[5],≤ -0.001
same,scaled lipid accumulation score,[1],≤ -0.001
CCCCCCCCCCCCCCCCOC[C@@H](O)COP(=O)(O)O [1-Hexadecyl Lysophosphatidic Acid],scaled lipid accumulation score,[4],≤ 0
Cc1nc(N=Nc2ccc(C(=O)O)cc2)c(COP(=O)(O)O)c(C=O)c1O,scaled lipid accumulation score,[1],0.139
CCCCCCCCCCCCCCCCCC(=O)NCCS(=O)(=O)O [N-Stearoyl Taurine],scaled lipid accumulation score,[4],0.008
CNC(=O)c1ccc(C)c(-n2c(C)cc(OCc3ccc(F)cc3F)c(Br)c2=O)c1,scaled lipid accumulation score,[2],0.057
same,scaled lipid accumulation score,[3],0.038
same,scaled lipid accumulation score,[5],0.056
same,scaled lipid accumulation score,[6],0.014
same,scaled lipid accumulation score,[1],≤ 0 and ≤ -0.001
CCN(CCCOc1ccc2c(Nc3cc(CC(=O)Nc4cccc(F)c4)[nH]n3)ncnc2c1)CCOP(=O)(O)O [Barasertib],scaled lipid accumulation score,[2],0.022
same,scaled lipid accumulation score,[3],≤ -0.001
same,scaled lipid accumulation score,[5],0.115
same,scaled lipid accumulation score,[1],0.242
"CCC=CCC=CCC=CCCCCCCCCCC(=O)O [11(Z),14(Z),17(Z)-Eicosatrienoic Acid]",scaled lipid accumulation score,[4],≤ 0
Cc1ccc(Sc2ccccc2N2CCNCC2)c(C)c1,scaled lipid accumulation score,[6],0.769
same,scaled lipid accumulation score,[1],0.102
O=S(=O)(c1ccccc1)c1cnc2c(N3CCNCC3)cccc2c1 [listing 1 of 2 here],scaled lipid accumulation score,[6],0.285
O=S(=O)(c1ccccc1)c1cnc2c(N3CCNCC3)cccc2c1 [listing 2 of 2 here],scaled lipid accumulation score,[1],0.994 (active)
CCCCCCC[C@H](O)/C=C/[C@@H]1[C@@H](C/C=C\CCCC(=O)O)[C@@H](O)C[C@H]1O [20-ethyl Prostaglandin F2.alpha.],scaled lipid accumulation score,[4],≤ 0
NC(=O)Nc1cc(-c2ccccc2)sc1C(N)=O [IKK-2 Inhibitor XI],scaled lipid accumulation score,[6],≤ 0
NC(=O)Nc1cc(-c2cccc(F)c2)sc1C(=O)N[C@H]1CCCNC1 [listing 1 of 2 here],scaled lipid accumulation score,[6],0.879 (active)
NC(=O)Nc1cc(-c2cccc(F)c2)sc1C(=O)N[C@H]1CCCNC1 [listing 2 of 2 here],scaled lipid accumulation score,[2],≤ 0
same,scaled lipid accumulation score,[3],0.06 and ≤ -0.005
same,scaled lipid accumulation score,[5],0.23 and 0.444
same,scaled lipid accumulation score,[1],0.559 and 0.276
CNCC(O)c1ccc(O)c(O)c1 (racemic) [(+/-)-Epinephrine hydrochloride],scaled lipid accumulation score,[1],≤ 0
"CCCCC[C@H](O)CC[C@@H]1[C@@H](C/C=C\CCCC(=O)O)[C@@H](O)C[C@H]1O [13,14-dihydro Prostaglandin F2.alpha.]",scaled lipid accumulation score,[4],≤ 0
CCCCC[C@H](O)/C=C/[C@@H]1[C@@H](CCCCCCC(=O)O)[C@@H](O)C[C@H]1O [Prostaglandin F1.alpha.],scaled lipid accumulation score,[4],≤ 0
O=P(O)(O)OC1[C@@H](O)[C@H](O)C(O)[C@H](O)[C@@H]1O (stereo partly drawn) [D-myo-Inositol-3-phosphate (sodium salt)],scaled lipid accumulation score,[4],0.009
Cc1nc(N)sc1-c1ccnc(Nc2ccc(N3CCOCC3)cc2)n1 [listing 1 of 3 here],scaled lipid accumulation score,[1],1.07 (active)
Fc1cc(-c2ccnc(Nc3ccc(-n4cnc(N5CCOCC5)n4)cc3)n2)cc(N2CCOCC2)c1,scaled lipid accumulation score,[2],0.394
same,scaled lipid accumulation score,[3],0.734
same,scaled lipid accumulation score,[5],0.178
same,scaled lipid accumulation score,[1],0.442
Cc1nc(N)sc1-c1ccnc(Nc2ccc(N3CCOCC3)cc2)n1 [listing 2 of 3 here],scaled lipid accumulation score,[3],≤ -0.005
same,scaled lipid accumulation score,[5],≤ -0.005
same,scaled lipid accumulation score,[6],≤ 0
Cc1nc(N)sc1-c1ccnc(Nc2ccc(N3CCOCC3)cc2)n1 [listing 3 of 3 here],scaled lipid accumulation score,[1],1.02 (active)
Cc1ncc(-c2ccnc(Nc3ccc(S(C)(=O)=O)cc3)n2)n1C(C)C,scaled lipid accumulation score,[2],0.708
same,scaled lipid accumulation score,[3],0.763
same,scaled lipid accumulation score,[5],0.527
same,scaled lipid accumulation score,[6],0.078
same,scaled lipid accumulation score,[1],0.329 and 0.334
C[C@@H](O)[C@@H]1NC(=O)[C@H](CCCCN)NC(=O)[C@@H](Cc2c[nH]c3ccccc23)NC(=O)[C@H](Cc2ccccc2)NC(=O)[C@@H](NC(=O)[C@H](N)Cc2ccccc2)CSSC[C@@H](C(=O)N[C@H](CO)[C@@H](C)O)NC1=O [Octreotide],scaled lipid accumulation score,[5],0.006
CC(=O)O/N=C1/C(c2c(O)[nH]c3cc(Br)ccc23)=Nc2ccccc21 [GSK-3 Inhibitor X],scaled lipid accumulation score,[6],≤ 0
